Activity calls are given as the source filed them.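 How the source made its calls: active means cell survival after UV exposure 2 SD above solvent-only control wells at 10 µM, confirmed on one or two repeats; inactive means the rest.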
Assay: protection of CHO cells from pyrene-fatty acid UV killing, primary screen, phospholipid biosynthesis inhibitor project, ZR-82 cells, Analyticon library, screen 2 (AID 1347383);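 further: survival reflects blocked phospholipid synthesis cutting uptake of the phototoxic fatty acid; compound and fatty acid exposure 3 h then viability read next day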
Conditions: ZR-82 CHO cells, CellTiter Blue, at 10 µM, peroxisome-deficient CHO-K1 variant, with DGAT-1, DGAT-2 and ACAT inhibitors

| SMILES | outcome |
| --- | --- |
| CC1=C2C[C@H]3O[C@@]3(C)CCC3O[C@@]3(C)C[C@@]2(O)OC1=O (stereo not given in full) | inactive |
| C=CCc1ccc(O)c(O)c1 | inactive |
| COc1cc2oc(=O)ccc2cc1[C@H]1OC(=O)[C@]2(C)OC12 (stereo not given in full) | inactive |
| COc1ccc2ccc(=O)oc2c1 | inactive |
| C=C(C)C(O)Cc1c(O)cc(CCc2ccccc2)c(CC=C(C)C)c1O (stereo not given) | inactive |
| COc1ccc(Cc2nccc3cc(OC)c(OC)cc23)cc1OC | inactive |
| O=C(/C=C/c1ccccc1)c1ccccc1O | inactive |
| CCCC(O)C1OCC2=C1C(O)C1OC1C2O (stereo not given) | inactive |
| C/C=C/C1C=CC(O)C(O)C1C(O)C(C)=O (stereo not given) | inactive |
| OC1C(c2ccccc2)CCC(c2ccccc2)C1O (stereo not given) | inactive |
| COc1ccc(CC2C(=O)OCC2Cc2cc(OC)c3c(c2)OCO3)cc1OC (stereo not given) | inactive |
| CCOC(=O)C1C(=O)C(=O)Nc2ccccc21 (stereo not given) | inactive |
| CC[C@H](C)C(=O)O[C@H]1CCC=C2C=C[C@H](C)[C@H](CC[C@H]3C[C@@H](O)CC(=O)O3)[C@H]21 | inactive |
| CO[C@H]1/C=C/[C@@](C)(O)/C=C/C(=O)O[C@H](C)[C@@H](C)CC/C=C/1C | inactive |
| COc1c(C)c2c(c(O)c1C/C=C(\C)C(O)CC(=O)O)C(=O)OC2 (stereo not given) | inactive |
| C=C[C@H](/C=C\c1ccc(O)cc1)c1ccc(O)cc1 | inactive |
| CC1(O)CC(C)(O)C2=C(O1)C(=O)c1ccccc12 (stereo not given) | inactive |
| CC1Cc2cc(O)c(O)cc2C(c2ccc(O)cc2)C1C (stereo not given) | inactive |
| CC(O)C(O)c1ccc(OC(C)C(O)c2ccc(O)cc2)cc1 (stereo not given) | inactive |
| COc1cc(O)cc2occ(-c3ccc(O)cc3)c(=O)c12 | inactive |
